Reference: PubChem BioAssay (EPA / NIEHS)
Active and inactive are the calls of the source. Rule for the calls: active = hit-call score of the fitted dose curve at least 0.9, where 1 is the maximum; inactive = score below 0.9.

Tests used:
Conditions in all cases: mRNA level, 48 h; actives raise or lower the signal
CYP2C9 (gene 1559) = assay: LTEA_HepaRG_CYP2C9: Life Technologies and Expression Analysis (LTEA) Assay for CYP2C9 using HepaRG (AID 2283484)
In short: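 Differentiated human HepaRG cells in serum-free induction medium were exposed 48 h to chemicals in 8-point half-log series from 100 uM (0.5% DMSO), in duplicate. CYP2C9 mRNA was measured by qRT-PCR, normalized to ACTB/GAPDH/POLR2A, with bidirectional fitting versus DMSO.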

CYP2E1 (gene 1571) = assay: LTEA_HepaRG_CYP2E1: Life Technologies and Expression Analysis (LTEA) Assay for CYP2E1 using HepaRG (AID 2283485)
In short: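 Human liver line HepaRG, plated 48 h, then serum-free induction medium + chemical x 48 h; 8-pt CRC from 100 uM, half-log, 0.5% DMSO, n=2. Readout: CYP2E1 mRNA qRT-PCR vs ACTB/GAPDH/POLR2A; bidirectional fit vs DMSO.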

CYP4A11 (gene 1579) = assay: LTEA_HepaRG_CYP4A11: Life Technologies and Expression Analysis (LTEA) Assay for CYP4A11 using HepaRG (AID 2283486)
In short: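 Human hepatic HepaRG cultures receive duplicate 48 h exposures across a concentration-response series topping at 100 uM. Expression changes in CYP4A11 are measured by qRT-PCR relative to DMSO controls.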

[1] = read-out: DNA damage-inducible transcript 3 (DDIT3), DDIT3 (gene 1649); assay: LTEA_HepaRG_DDIT3: Life Technologies and Expression Analysis (LTEA) Assay for DNA damage-inducible transcript 3 (DDIT3) using HepaRG (AID 2283488)
In short: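 HepaRG plated 48 h, switched to serum-free induction medium, dosed 48 h (100 uM top, half-log, 8 pts, 0.5% DMSO, n=2); RNA isolated; DDIT3 by qRT-PCR; bidirectional curve fit vs DMSO.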

[2] = read-out: Pro-epidermal growth factor (Homo sapiens) (UniProt P01133); assay: LTEA_HepaRG_EGF: Life Technologies and Expression Analysis (LTEA) Assay for Epidermal growth factor (EGF) using HepaRG (AID 2283489)
In short: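 Concentration-response mRNA assay: HepaRG cells dosed 48 h (max 100 uM, 0.5% DMSO), EGF measured by qRT-PCR and normalized to ACTB/GAPDH/POLR2A.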

[3] = read-out: Ezrin (EZR), EZR (gene 7430); assay: LTEA_HepaRG_EZR: Life Technologies and Expression Analysis (LTEA) Assay for Ezrin (EZR) using HepaRG (AID 2283491)
In short: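 Read-out is EZR transcript level by qRT-PCR, normalized to three housekeeping genes and fitted bidirectionally against the DMSO control. Human HepaRG cells received test chemicals for 48 h at eight half-log concentrations up to 100 uM in 0.5% DMSO.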

[4] = read-out: Cytochrome P450 3A7 (Homo sapiens) (UniProt P24462); assay: LTEA_HepaRG_CYP3A7: Life Technologies and Expression Analysis (LTEA) Assay for CYP3A7 using HepaRG (AID 2283492)
In short: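 qRT-PCR of CYP3A7 in HepaRG lysates after 48 h treatment; concentration-response (8 points, max 100 uM) analysed bidirectionally relative to 0.5% DMSO controls.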

CYP3A5 (gene 1577) = assay: LTEA_HepaRG_CYP3A5: Life Technologies and Expression Analysis (LTEA) Assay for CYP3A5 using HepaRG (AID 2283493)
In short: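 HepaRG plated 48 h, switched to serum-free induction medium, chemicals added 48 h (max 100 uM, half-log, 0.5% DMSO). RNA isolated; CYP3A5 by TaqMan qRT-PCR. Gain/loss vs DMSO.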

[5] = read-out: Fatty Acid-Binding Protein 1 (FABP1), FABP1 (gene 2168); assay: LTEA_HepaRG_FABP1: Life Technologies and Expression Analysis (LTEA) Assay for Fatty Acid-Binding Protein 1 (FABP1) using HepaRG (AID 2283494)
In short: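 Differentiated human HepaRG cells exposed 48 h in serum-free induction medium to eight half-log concentrations up to 100 uM (0.5% DMSO), duplicate. FABP1 mRNA by qRT-PCR, normalised to ACTB, GAPDH, POLR2A; bidirectional fitting against DMSO.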

[6] = read-out: Cytochrome P450 4A22 (Homo sapiens) (UniProt Q5TCH4); assay: LTEA_HepaRG_CYP4A22: Life Technologies and Expression Analysis (LTEA) Assay for Cytochrome P450 4A22 (CYP4A22) using HepaRG (AID 2283495)
In short: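 Concentration-response (8 points, max 100 uM, 0.5% DMSO) in human HepaRG liver cells after 48 h exposure. CYP4A22 mRNA by TaqMan qRT-PCR with housekeeping-gene normalization.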

[7] = read-out: Cytochrome P450 7A1 (Homo sapiens) (UniProt P22680); assay: LTEA_HepaRG_CYP7A1: Life Technologies and Expression Analysis (LTEA) Assay for Cytochrome P450 7A1 (CYP7A1) using HepaRG (AID 2283496)
In short: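 HepaRG cells plated 48 h, then switched to serum-free induction medium and exposed in duplicate for 48 h to 8-point half-log series from 100 uM in 0.5% DMSO. CYP7A1 mRNA by qRT-PCR (TaqMan), normalized to ACTB/GAPDH/POLR2A; bidirectional fit versus DMSO.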

[8] = read-out: Glutathione S-Transferase (GSTA2), GSTA2 (gene 2939); assay: LTEA_HepaRG_GSTA2: Life Technologies and Expression Analysis (LTEA) Assay for Glutathione S-Transferase (GSTA2) using HepaRG (AID 2283497)
In short: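 Differentiated human HepaRG cells were exposed in duplicate for 48 h in serum-free induction medium, 8 points from 100 uM top in half-log steps, 0.5% DMSO. GSTA2 mRNA was measured by TaqMan qRT-PCR, normalized to ACTB, GAPDH and POLR2A; bidirectional fit versus DMSO.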

[9] = read-out: Glutamate-cysteine ligase catalytic (GCLC), GCLC (gene 2729); assay: LTEA_HepaRG_GCLC: Life Technologies and Expression Analysis (LTEA) Assay for Glutamate-cysteine ligase catalytic (GCLC) using HepaRG (AID 2283498)
In short: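 Differentiated HepaRG cells exposed 48 h in serum-free induction medium, eight-point half-log series topping at 100 uM in 0.5% DMSO, duplicates. GCLC mRNA by qRT-PCR normalized to ACTB, GAPDH and POLR2A, fitted bidirectionally versus DMSO.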

[10] = read-out: growth arrest and DNA damage 45 (GADD45G), GADD45G (gene 10912); assay: LTEA_HepaRG_GADD45G: Life Technologies and Expression Analysis (LTEA) Assay for growth arrest and DNA damage 45 (GADD45G) using HepaRG (AID 2283499)
In short: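 Concentration-response in HepaRG: 48 h dosing, 0.5% DMSO, highest level 100 uM. GADD45G expression by qRT-PCR, normalised to endogenous controls; bidirectional fit to DMSO.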

[11] = read-out: Glutamate-cysteine ligase regulatory (GCLM), GCLM (gene 2730); assay: LTEA_HepaRG_GCLM: Life Technologies and Expression Analysis (LTEA) Assay for Glutamate-cysteine ligase regulatory (GCLM) using HepaRG (AID 2283500)
In short: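 Cells were plated, cultured 48 h, switched to serum-free induction medium, then dosed in duplicate for 48 h at eight half-log concentrations up to 100 uM. RNA was then profiled by qRT-PCR; gain or loss versus DMSO was fitted.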

[12] = read-out: Glutathione S-transferase M3 (GSTM3), GSTM3 (gene 2947); assay: LTEA_HepaRG_GSTM3: Life Technologies and Expression Analysis (LTEA) Assay for Glutathione S-transferase M3 (GSTM3) using HepaRG (AID 2283501)
In short: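 Expression of GSTM3 is determined by qRT-PCR in human liver HepaRG cells treated 48 h with an 8-point half-log range from 100 uM in 0.5% DMSO.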

[13] = read-out: Heat shock 70 kDa protein 1 (HSPA1A), gene 3303; assay: LTEA_HepaRG_HSPA1A: Life Technologies and Expression Analysis (LTEA) Assay for Heat shock 70 kDa protein 1 (HSPA1A) using HepaRG (AID 2283502)
In short: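 Readout is HSPA1A transcript level by microfluidic qRT-PCR, normalized to three housekeeping genes and analysed for gain or loss of signal relative to 0.5% DMSO. Human HepaRG cultures received test chemicals for 48 h at up to 100 uM.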

[14] = read-out: Hypoxia-inducible factor 1-alpha (Homo sapiens) (UniProt Q16665); assay: LTEA_HepaRG_HIF1A: Life Technologies and Expression Analysis (LTEA) Assay for Hypoxia-inducible factor 1 (HIF1A) Trancription factor using HepaRG (AID 2283503)
In short: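 Differentiated HepaRG cells in serum-free induction medium exposed 48 h, in duplicate, to 8-point half-log series from 100 uM in 0.5% DMSO. HIF1A mRNA measured by TaqMan qRT-PCR, normalized to ACTB/GAPDH/POLR2A, fitted bidirectionally versus DMSO.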

[15] = read-out: Early growth response protein 1 (EGR1) transcription factor, EGR1 (gene 1958); assay: LTEA_HepaRG_EGR1: Life Technologies and Expression Analysis (LTEA) Assay for Early growth response protein 1 (EGR1) transcription factor using HepaRG (AID 2283490)
In short: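 Differentiated HepaRG cells in serum-free induction medium exposed 48 hours, duplicate, to 8 half-log concentrations up to 100 uM in 0.5% DMSO. EGR1 mRNA measured by TaqMan qRT-PCR, normalized to ACTB, GAPDH, POLR2A; bidirectional fit versus DMSO.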

Measured: AC50

Chain of Cytochrome P450 3A7 (Homo sapiens) (P24462 whole entry, looked up): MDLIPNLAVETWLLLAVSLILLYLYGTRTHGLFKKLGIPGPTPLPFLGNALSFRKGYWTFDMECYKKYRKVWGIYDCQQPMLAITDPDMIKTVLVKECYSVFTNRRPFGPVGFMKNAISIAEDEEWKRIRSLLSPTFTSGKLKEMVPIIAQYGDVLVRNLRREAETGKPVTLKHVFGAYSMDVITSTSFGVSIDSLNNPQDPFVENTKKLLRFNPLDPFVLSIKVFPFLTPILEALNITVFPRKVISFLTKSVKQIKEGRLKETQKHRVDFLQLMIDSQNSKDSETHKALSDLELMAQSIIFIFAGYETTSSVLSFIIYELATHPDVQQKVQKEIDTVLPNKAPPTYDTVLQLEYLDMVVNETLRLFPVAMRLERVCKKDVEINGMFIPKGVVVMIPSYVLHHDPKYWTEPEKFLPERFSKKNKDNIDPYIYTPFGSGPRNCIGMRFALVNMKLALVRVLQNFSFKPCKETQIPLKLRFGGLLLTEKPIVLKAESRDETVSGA
Chain of Hypoxia-inducible factor 1-alpha (Homo sapiens) (Q16665 whole entry, looked up): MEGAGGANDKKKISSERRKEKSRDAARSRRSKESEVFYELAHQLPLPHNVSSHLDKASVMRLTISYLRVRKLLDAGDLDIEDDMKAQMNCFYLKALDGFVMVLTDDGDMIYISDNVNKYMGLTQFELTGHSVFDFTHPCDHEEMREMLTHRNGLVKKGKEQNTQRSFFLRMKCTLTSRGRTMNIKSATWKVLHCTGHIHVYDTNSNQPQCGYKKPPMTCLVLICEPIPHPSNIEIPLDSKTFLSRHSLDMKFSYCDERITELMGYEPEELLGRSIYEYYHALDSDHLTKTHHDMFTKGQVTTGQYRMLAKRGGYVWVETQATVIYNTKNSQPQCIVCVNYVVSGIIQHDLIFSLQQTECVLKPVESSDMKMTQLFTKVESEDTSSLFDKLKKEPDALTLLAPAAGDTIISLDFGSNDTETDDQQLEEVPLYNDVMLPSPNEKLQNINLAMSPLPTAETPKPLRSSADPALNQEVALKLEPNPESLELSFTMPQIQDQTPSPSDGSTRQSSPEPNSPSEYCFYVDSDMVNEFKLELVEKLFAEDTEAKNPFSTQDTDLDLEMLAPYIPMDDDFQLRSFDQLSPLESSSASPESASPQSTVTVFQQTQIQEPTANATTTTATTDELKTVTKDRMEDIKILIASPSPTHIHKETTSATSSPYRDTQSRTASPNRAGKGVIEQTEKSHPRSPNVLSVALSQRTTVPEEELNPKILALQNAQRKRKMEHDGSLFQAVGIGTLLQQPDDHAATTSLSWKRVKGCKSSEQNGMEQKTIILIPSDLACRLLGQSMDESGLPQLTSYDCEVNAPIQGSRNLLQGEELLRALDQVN

O=c1c(-c2ccc(O)cc2)coc2cc(O)cc(O)c12
not listed: [15]
inactive: all other assays above

C[C@]12CC[C@@H]3c4ccc(O)cc4CC[C@H]3[C@@H]1CCC2=O
inactive: [3] | [8] | [9] | [10] | [11] | [12] | [14]
active: [1] 64.5 µM | [2] 22.4 µM | [5] 30.8 µM | [13] 33.2 µM

CCCCCCCCCCCC[N+](C)(C)C
inactive: [2] | [4] | [6] | [9]
active: CYP2C9 (gene 1559) 91.4 µM | CYP2E1 (gene 1571) 94.1 µM | CYP4A11 (gene 1579) 76.2 µM | [1] 78.1 µM | [15] 83.9 µM | [3] 83.7 µM | CYP3A5 (gene 1577) 86.6 µM | [5] 93.9 µM | [8] 93.7 µM | [10] 78 µM | [11] 84.1 µM | [12] 93.9 µM | [13] 80.9 µM | [14] 83.3 µM

NC(=O)c1nc(-c2cccc(-c3cc(F)ccc3OCC(F)(F)C(F)(F)F)c2)n[nH]1
active: CYP2E1 (gene 1571) 16.9 µM | CYP4A11 (gene 1579) 12.3 µM | [1] 78.1 µM | [15] 84.4 µM | [5] 50 µM | [6] 9.78 µM | [14] 87.2 µM
not listed: [7] | [13]
inactive: all other assays above

CCCCCCCCCC(=O)O
not listed: [7] | [15]
inactive: all other assays above

CC(C)(c1cc(Br)c(O)c(Br)c1)c1cc(Br)c(O)c(Br)c1
active: CYP2E1 (gene 1571) 85.6 µM | [4] 9.73 µM | [8] 72.4 µM | [9] 78 µM | [13] 88.6 µM | [14] 74 µM
not listed: [15]
inactive: all other assays above
